Inhibition data for 99 compounds are collected here from PubChem BioAssay AID777 (Sanford-Burnham Center for Chemical Genomics, 2007).

Among all 96,000 compounds or so, about 19,000 (20%) were called active. Not all results are given here. Unmarked numbers belong to inactive results.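 The calls were made as follows: active = blocking of liver enzyme CYP2C9 beyond about 50% at 5 µM (limit read from the data); inactive = the rest.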

Broadly, the inhibition is the change of the read-out against control, counted positive when it falls.

Sequence of Cytochrome P450 2C9 (Homo sapiens) (P11712 whole entry, looked up): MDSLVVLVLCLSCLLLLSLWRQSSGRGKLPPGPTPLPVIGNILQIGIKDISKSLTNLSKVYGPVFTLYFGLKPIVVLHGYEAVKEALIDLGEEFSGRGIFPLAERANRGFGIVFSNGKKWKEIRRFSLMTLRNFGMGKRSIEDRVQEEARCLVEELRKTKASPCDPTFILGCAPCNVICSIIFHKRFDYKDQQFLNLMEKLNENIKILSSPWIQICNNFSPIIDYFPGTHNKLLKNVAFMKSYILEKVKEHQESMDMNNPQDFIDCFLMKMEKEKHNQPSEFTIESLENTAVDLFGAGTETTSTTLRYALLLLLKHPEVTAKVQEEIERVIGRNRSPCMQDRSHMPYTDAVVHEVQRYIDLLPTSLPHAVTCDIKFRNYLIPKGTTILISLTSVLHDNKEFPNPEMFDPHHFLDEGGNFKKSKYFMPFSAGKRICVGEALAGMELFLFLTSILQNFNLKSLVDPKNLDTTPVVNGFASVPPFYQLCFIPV

This test addresses Cytochrome P450 2C9 (Homo sapiens) (UniProt P11712). The test is described as follows: blockers of cytochrome P450 2C9 activity – biochemical, luminescence, ADME assay, primary screen (AID 777). The settings on record: CYP2C9 Supersomes, luciferin-H conversion, at 5 µM, hits give high values.
On to `CCCCCCOc1ccc(OC(=O)c2cccnc2)cc1`, for which the inhibition was 10%.

Turning to `O=C(Nc1ccc2ccccc2c1)Nc1ccc2snnc2c1`, the inhibition was 19.3%.

For `CSCC[C@H](NC(=O)NCc1cccs1)C(=O)O`, the inhibition was -6.8%.

On to `CC(C)(O)C(=O)NN(C(=O)c1ccccc1)c1cccc(Br)c1`, for which the inhibition was -6.8%.

For the compound `O=C(CSc1nnc(-c2cccs2)n1-c1ccccc1)NCc1ccco1`, the inhibition is 70.7% (active).

With `COc1c(Cl)cc(C(=O)Nc2ccc(Cl)cn2)cc1Cl`, the inhibition is -12.2%.

Turning to `O=C(Cn1nnc(-c2ccccc2)n1)NCc1ccccc1`, the inhibition was -11.3%.

Regarding `COc1ccc(-c2[nH]nc(-c3ccccc3)c2-c2nc3ccccc3[nH]2)cc1`, the inhibition is 10%.

As to `O=C(Nc1cccn(Cc2c(Cl)cccc2Cl)c1=O)c1ccc(Cl)cc1`, the inhibition was 71.8% (active).

For the compound `COc1ccc(-c2nc(SCC(=O)N3CCOCC3)n[nH]2)cc1`, the inhibition was -9.6%.

For the compound `N#C/C(=C(/O)COc1cccc2ccccc12)c1nc2ccccc2[nH]1`, the inhibition is -6.1%.

With `O=c1[nH]c2c(c(=O)n1Cc1ccccc1)CCC2`, the inhibition is -27.1%.

On to `O=C(NCC1CCCO1)c1ccc2ccccc2n1` (centres undefined), for which the inhibition was -36.5%.

`C[N+](C)(C)CCNC(=O)c1c(O)c2c([nH]c1=O)CCCC2`: the inhibition is 6.6%.

In the case of `CC(C)CCNC(=O)C1CCCN(S(=O)(=O)c2ccc(F)cc2)C1` (centres undefined), the inhibition is -10.8%.

For the compound `CCOC(=O)/C=c1\s/c(=C\c2ccccc2OC)c(=O)n1CC(=O)N1CCOCC1`, the inhibition is 2%.

Consider `CCOC(=O)C1CCN(Cc2coc3ccc(Cl)cc3c2=O)CC1`, for which the inhibition was -49.2%.

As to `O=C1CC(c2ccccc2)C(=O)N1c1cccc(O)c1` (centres undefined), the inhibition is 45%.

With `CCCCN(C)Cc1c(C)[nH]c2ccc(Cl)cc2c1=O`, the inhibition was -10.7%.

`O=C(NC1CCCCC1)c1ccc2c(=O)n(CC3CCCO3)c(=O)[nH]c2c1` (centres undefined): the inhibition was -2.1%.

Regarding `O=c1c(-c2ccc3c(c2)OCCO3)c(C(F)(F)F)oc2cc(O)cc(O)c12`, the inhibition is 87.3% (active).

Turning to `O=C1c2oc3ccc(Br)cc3c(=O)c2C(c2cccc(F)c2)N1CCO` (centres undefined), the inhibition was 23.9%.

On to `COc1ccc2oc(=O)c(C(=O)N3CCCc4ccccc43)cc2c1`, for which the inhibition was -44.4%.

With `CC(NC(=O)Nc1ccccc1)c1ccccc1` (centres undefined), the inhibition is 7%.

As for `CCc1ccc2c(c1)cc(CN(C(=S)Nc1ccccc1Cl)C1CC1)c1nnnn12`, the inhibition was -11.3%.

For the compound `Cn1ccs/c1=N\S(=O)(=O)c1ccc(C(C)(C)C)cc1`, the inhibition is 67.2% (active).

With `CCc1c(O)nc(SCC(=O)N2CCCCC2)n(-c2ccccc2C)c1=O`, the inhibition is 4.6%.

As to `CCNc1nc(SCCOc2ccccc2)nc(N(C)C)n1`, the inhibition was -4.3%.

In the case of `Cn1c2c(c(=O)n(C)c1=O)C(c1ccc(O)cc1)Nc1ccccc1O2` (centres undefined), the inhibition was 19.1%.

For `Cc1noc(C)c1C(=O)Nc1ccccn1`, the inhibition was 3.8%.

In the case of `O=C(c1ccc2c(c1)OCCO2)C1CCN(S(=O)(=O)c2cccc(F)c2)CC1`, the inhibition was -18.3%.

As to `CC1(C)CC(O)C(CCC(O)c2ccccc2)C(C)(C)N1` (centres undefined), the inhibition was -1.7%.

With `CCc1nnc(NC(=O)CSc2nc3c(c(=O)n2-c2ccccc2OC)SCC3)s1`, the inhibition was 7.3%.

In the case of `Nc1nc(SCc2ccccc2Cl)n[nH]1`, the inhibition was -6.7%.

Take `CCOC(=O)Cn1c(CN(Cc2ccccc2)Cc2ccccc2)nc2c1c(=O)[nH]c(=O)n2C`: the inhibition was 48.8%.

For `CSc1nc2nc3c(c(=O)n2[nH]1)CCC3`, the inhibition was -13.2%.

With `CS(=O)(=O)N(CC(=O)NCc1ccco1)c1ccc2c(c1)OCO2`, the inhibition is 2.2%.

Take `CCOC(=O)c1sc(N(Cc2ccccc2)C(=O)CN2C(=O)CN(C)C2=O)nc1C`: the inhibition was 57.9% (active).

For the compound `CCOC(=O)c1c(NC(=O)CCl)sc(C(=O)N(CC)CC)c1C`, the inhibition was 49.6%.

On to `CC(C)c1ccc(-c2nn[nH]n2)cc1`, for which the inhibition is 9.2%.

Consider `CCC(C)(NC(=O)c1ccccn1)C(=O)NC1CCCCC1` (centres undefined), for which the inhibition was 12.3%.

Turning to `C=CCNC(=O)CCCOc1cccc(C)c1`, the inhibition was -3.3%.

As for `CCn1c(SCC(=O)Nc2ccc(OC)c(OC)c2)nnc1-c1c[nH]c2ccccc12`, the inhibition is 93.3% (active).

As to `C=C(Br)Cn1c(CCCC)nc2ccccc21`, the inhibition was 35%.

For `COc1ccc(OC)c(C2N(c3ccccn3)C(=O)C3CCCN32)c1` (centres undefined), the inhibition is 10.9%.

In the case of `CC(NCCO)C(=O)C12CC3CC(CC(C3)C1)C2` (centres undefined), the inhibition is -0.7%.

On to `Cc1nn(-c2ccccc2)c(Cl)c1C(=O)Nc1ccccc1`, for which the inhibition was -47%.

With `O=C(CC1OC(=O)c2ccccc21)NC1CCCCC1` (centres undefined), the inhibition is -99.1%.

Take `CCOC(=O)c1ccn(-c2nc(-c3ccco3)cc(C(F)(F)F)n2)n1`: the inhibition was 62% (active).

Consider `O=[N+]([O-])c1ccc(C=Nc2ccc(Cl)cc2Cl)s1`, for which the inhibition is 7.9%.

Take `O=C1CCC(Cc2ccccc2)N1` (centres undefined): the inhibition was 2%.

As for `CCOc1ccc(NC(=O)CSc2nc3c(c(=O)n2-c2ccccc2OC)SCC3)cc1`, the inhibition was 40.8%.

For the compound `CCOC(=O)c1c(C)c(C(=O)NCCc2ccc(S(N)(=O)=O)cc2)c(C)n1CC`, the inhibition was 16.4%.

In the case of `Cc1c(Cl)c([N+](=O)[O-])nn1Cc1ccc(C(=O)N/N=C\c2cc(Cl)ccc2O)o1`, the inhibition is 41.2%.

Regarding `COc1ccc(OC)c(S(=O)(=O)Nc2ccccc2F)c1`, the inhibition is 57.6% (active).

As to `COc1ccc(C(=O)Oc2cc(/C=N/NS(=O)(=O)c3ccc(C)cc3)ccc2OC)cc1`, the inhibition was 29.8%.

For the compound `O=C(c1cccs1)N1CCN(C(=O)N2CCOCC2)CC1`, the inhibition was -2%.

Consider `Cc1ccc(-c2nc(C)sc2CC(=O)O)cc1`, for which the inhibition was 5.6%.

For `COc1ccc(-c2nnc(SCC(=O)c3ccco3)n2-c2ccccc2)cc1`, the inhibition was -14.6%.

Regarding `CC(C(=O)Nc1ccc(F)c(F)c1F)N1CCCCCC1` (centres undefined), the inhibition was 13.7%.

In the case of `Cc1ccc(C(C)C)c(OCc2nnc(SCC(=O)Nc3nccs3)n2C)c1`, the inhibition was 3.8%.

With `COc1ccccc1OCCC(=O)OCC(=O)NC(=O)NC(C)(C)C`, the inhibition is 2.5%.

Consider `Cn1c(C(=O)NCCCN2CCN(c3cccc(Cl)c3)CC2)cc2c(=O)n(C)c3ccccc3c21`, for which the inhibition was 22.8%.

As to `CCn1ncc(C2=NOC(C(=O)N3CCN(c4ccccc4)CC3)C2)c1C` (centres undefined), the inhibition was -12.4%.

With `CCCSc1nc2c(c(=O)[nH]c(=O)n2C)n1CCc1ccccc1`, the inhibition is 14.6%.

`COc1ccc(C(=O)NCc2cn3ccccc3n2)cc1`: the inhibition was 2.4%.

`COc1cc(OC)c(C(=O)NC2CCCCCC2)cc1OC`: the inhibition was 34.4%.

On to `CCOc1ccc(/C(O)=C2/C(=O)C(=O)N(Cc3cccnc3)C2c2ccc(N(C)C)cc2)c(C)c1` (centres undefined), for which the inhibition was 20.8%.

In the case of `O=C(CSc1nc(-c2ccco2)cc(C(F)(F)F)n1)N1CCc2ccccc2C1`, the inhibition was 45.8%.

For `O=C(NCCSc1ccccc1)c1ccco1`, the inhibition was -18.4%.

As to `O=C(CN1CCN(c2ccccc2F)CC1)c1ccc2c(c1)OCO2`, the inhibition was 74.2% (active).

Regarding `CC(NC(=O)c1ccco1)C(=O)Nc1nc(-c2ccccn2)cs1` (centres undefined), the inhibition was 9.7%.

Take `CC1(C)Cc2ccccc2-c2nnc(-c3cccc(O)c3)n21`: the inhibition is -7.5%.

As to `CNC(=O)c1nnc(Cc2ccc(Cl)cc2)o1`, the inhibition was 5%.

Regarding `Clc1ccc(C=NC23CN4CN(CN(C4)C2)C3)cc1`, the inhibition was 1.1%.

Consider `N/C(Cc1ccc([N+](=O)[O-])cc1)=N\OC(=O)COc1ccc2ccccc2c1`, for which the inhibition was 4.4%.

Regarding `CC1(C)CN=C(N2CCN(c3ncnc4sc5c(c34)CCCC5)CC2)S1`, the inhibition was 39.4%.

Take `CCC1SC2=NCCN2C1(O)c1ccc(Cl)cc1` (centres undefined): the inhibition was 30.8%.

`COC(=O)Nc1ncc(CN2CCCCC2)s1`: the inhibition was 3.8%.

For `CCc1ccc(CNC(=O)CCc2nc(-c3cccs3)no2)cc1`, the inhibition was 70.4% (active).

With `CC(C)Nc1nc(N(c2ccccc2)c2ccccc2)nc(-n2ccnc2)n1`, the inhibition was 29%.

With `CCC12CN3CC(CC)(CN(C1)C31C(=O)N(C)c3ccc(C)cc31)C2=O` (centres undefined), the inhibition was 3.6%.

For `CC1(c2ccccc2Cl)NC(=O)N(CC(=O)NC(=O)NCc2ccco2)C1=O` (centres undefined), the inhibition was 67.6% (active).

Take `COc1ccc2c(c1)OC(O)(C(F)(F)C(F)F)CC2=O` (centres undefined): the inhibition is 78.5% (active).

For `CSc1cccc(NC(=O)C2CCCN2S(=O)(=O)c2ccc3c(c2)CCC(=O)N3)c1` (centres undefined), the inhibition was 81.6% (active).

Turning to `O=[N+]([O-])c1ccc(NCCCN2CCOCC2)c(Cl)c1`, the inhibition was 6.4%.

In the case of `COC(=O)c1ccc(NC(=O)CN(c2ccc(C)cc2)S(=O)(=O)c2c(C)n[nH]c2C)cc1`, the inhibition was 91.4% (active).

Consider `COc1ccc(C(=O)NC(=S)NNC(=O)CCc2ccccc2)cc1`, for which the inhibition was 33.8%.

As to `Cc1nc(Nc2ccc3c(c2)OCCO3)c2nnn(Cc3ccccc3Cl)c2n1`, the inhibition was 93.2% (active).

For the compound `COC(=O)c1cc(S(=O)(=O)NC2CCN(Cc3ccccc3)CC2)cn1C`, the inhibition was -9.6%.

Take `CCCCN1C(=O)/C(=C2/C=CC=CN2C)SC1=S`: the inhibition was -5%.

Regarding `O=C(CCCC(=O)N(CC(=O)NC1CCCC1)Cc1ccccc1Cl)Nc1ccccn1`, the inhibition is 77.3% (active).

In the case of `Cc1ccc(S(=O)(=O)N2CCCC2C(=O)NCc2ccco2)cc1` (centres undefined), the inhibition is -48.4%.

For the compound `CC(C)[C@H](NC(=O)Nc1ccc(S(N)(=O)=O)cc1)C(=O)O`, the inhibition was -7.3%.

Regarding `COC(=O)c1cc(NC(=O)C2C3C=CC(C3)C2C(=O)O)cc(C(=O)OC)c1` (centres undefined), the inhibition was 64.3% (active).

Consider `CCOC(=O)C(Sc1ncc(C#N)c(N)n1)C(C)C` (centres undefined), for which the inhibition is 25.3%.

As for `Cc1ccc(CCn2c3c(c4ccccc42)CN(C)CC3)cn1`, the inhibition is -27.5%.

Regarding `Cc1ccc(S(=O)(=O)NCC(C)NS(C)(=O)=O)cc1` (centres undefined), the inhibition is 60.2% (active).

As for `CCOc1ccccc1C1NC(=O)NC(C)=C1C(=O)OCc1ccco1` (centres undefined), the inhibition is 75.3% (active).
